Values joined by “and” are separate entries in the source; they are usually repeats but may differ in a detail not shown here. Equal values may be shown once. About 18,000 (4.4%) of roughly 410,000 compounds were called active. Not shown: some 7% with an inconclusive outcome. Many of the other results were omitted from the sample, so actives are more common in it than they were. Unmarked numbers belong to inactive results. Cut-off read from the data, not from the text of the source: active = activity change below about -60%; inconclusive = no clear call, values can overlap the other calls; inactive = above about -39%.
test: qHTS Assay for inhibitors of the human cytomegalovirus (HCMV); conditions: HFF cells, HCMV-luciferase reporter, 72 h; at 57.5 µM; stronger effect = lower value
Excerpt: NCGC Assay Overview: Infection with human cytomegalovirus (HCMV) continues to pose significant threats for pregnant women and immunocompromised hosts. HCMV causes serious morbidity and mortality in transplant recipients, and congenital HCMV is the leading infectious cause of mental retardation and deafness in children. In the 1990s, the annual costs associated with the disease burden of congenital CMV were estimated at around $2 billion. A HCMV vaccine is not available yet and HCMV therapies result in intolerable side effects and emergence of drug resistant viruses. […] Towards this goal we have developed and characterized a luciferase HCMV reporter that was initially used in 96 well plates and then optimized to 1536-well plates for utilization in screening of the MLSMR collection, the NGCG diversity collection and the NCGC Pharmaceutical Collection of approved and investigational drugs.
NCGC Assay Protocol Summary:
This is a cell-based assay for HCMV inhibition in HFFs cells. The screening used 2 compound doses and the HCMV-luciferase at MOI of 1 PFU/cell. Cells were treated and infected with HCMV. At 72 h post infection cell lysates were collected and luciferase activity was determined using the Glomax-Multi + Detection System (Promega, Madison, WI). Data were normalized to the controls for basal activity (buffer only) and known HCMV inhibitors Salinmoycin.
1536-well assay protocol for the assay:
(1) Add 3 ul CMV/HFF cell culture. 1000 cells/well in DMEM nirmal media.
(2) Incubate 16 hr at 37C.
(3) Add 23 nl control compound, 10uM of Salinomycin.
(4) Add 23 nl compounds in DMSO solution.
(5) Add 3 ul CMV suspension. Final 1 puf/ul, Virus stock 2000pfu/ul
(6) Incubate 72 hrs at 37C.
(7) Add 4 ul OneGlo Luc Reagent.
(8) Incubate 5 min at room temperature.
% is set by controls: 0 for no effect and ±100 for the full control effect.

SMILES | activity change, negative = inhibition
CCCNC(=O)CCC(=O)N1Cc2ccccc2Oc2ncccc21 | 2.27%
COc1ccc(C2CC(=O)N(Cc3ccccc3C)c3c2c(C)nn3-c2nc(C)cc(C)n2)c(OC)c1 (centres undefined) | -22.9%
Cn1cccc1Cc1nnc(SCC(=O)NCc2ccc3c(c2)OCO3)n1CCc1ccccc1 | -7.07%
COc1ccccc1C(=O)N1O[C@]23C=C[C@]14C[C@@H](O)CC[C@]4(C)C2CC[C@]1(C)[C@@H]([C@H](C)/C=C/[C@H](C)C(C)C)CC[C@H]13 (some centres undefined) | 27.5%
Clc1ccc(-c2cc(COc3ccccc3)no2)cc1Cl | 0.868%
COc1ccc(Br)cc1CNC(=O)c1cc(=O)[nH]c2ccc(S(=O)(=O)N3CCCC3)cc12 | 37.6%
O=C(c1ccc2c(c1)N(Cc1ccc(F)cc1)C(=O)c1ccccc1S2(=O)=O)N1CCN(c2ccccn2)CC1 | -76.7% (active) and -91.8% (active)
CCc1ccc(OCC(=O)OCC(=O)c2c(N)n(C)c(=O)n(C)c2=O)cc1 | -68.3% (active)
Cc1nnc(SCC(=O)N(C(C)C)C(C)C)nc1C | -39.9%
O=C(NCCc1ccccn1)c1cc(C(=O)C2CCCCC2)c[nH]1 | 24.3%
CSc1ncc(Cl)c(C(=O)Nc2ccc(S(=O)(=O)N3CCCC(C)C3)cc2)n1 (centres undefined) | -86% (active)
O=c1c2ccccc2[nH]c(=S)n1-c1cccc(Cl)c1 | -21.9%
COc1ccccc1NC(=O)c1oc2ccccc2c1NC(=O)COc1ccccc1OC | 2.62%
Cc1cccc(NC(=O)N2CCCCCC2)c1C | 57.9%
O=C(NNc1nc(N2CCCC2)nc(N2CCCC2)n1)c1ccccc1 | -66.4% (active)
CN(C(=O)c1ccc2c(c1)N(Cc1cccc(Cl)c1)C(=O)c1ccccc1S2=O)C1CCCCC1 (centres undefined) | -63.4% (active)
CCOC(=O)c1sc(/N=C/C2=C(O)CC(C)(C)CC2=O)c(C(=O)OCC)c1C | -33.1%
CCOc1cccc(SCc2noc(C(=O)NC(C)C)c2C(=O)O)c1 | -61.6% (active)
Cc1ccc(S(=O)(=O)N(C)C)cc1NC(=O)c1ccccc1Br | -5.46%
O=C(c1ccc2c(c1)N(Cc1ccc(Cl)cc1)C(=O)c1ccccc1S2(=O)=O)N1CCCCC1 | -15.9%
Fc1ccccc1/C=N/Nc1cc(N2CCCCC2)ncn1 | 76.3%
CCOc1ccc(NC(=S)NC(=O)/C=C/c2ccc(OC)cc2)c([N+](=O)[O-])c1 | 40.2%

SMILES | activity change, negative = inhibition
COc1ccccc1CN1CCC(CNC(=O)c2cnn(-c3ccccc3Cl)c2C2CCN(C(=O)OC(C)(C)C)CC2)CC1 | -7.53%
CCOC(=O)C1(Cc2cccc(OC)c2)CCN(C(C)CC(C)(C)O)CC1 (centres undefined) | 14%
O=C(CN(c1ccc2c(c1)OCCO2)S(=O)(=O)c1ccccc1)Nc1ccc2c(c1)OCO2 | -86.6% (active)
COCCNC(=O)CSc1c(C)cnc2c1c(=O)n(C)c(=O)n2C | 8.83%
Cc1ccc(CN2CCC(CNC(=O)c3cnn(-c4ccc(C)cc4)c3C3CCN(C(=O)OC(C)(C)C)CC3)CC2)cc1 | 0%
Cc1nn(C(C)C(=O)NCCc2ccccc2)c(=O)c2c1sc1ccccc12 (centres undefined) | -39.3%
CCCc1cc(=O)oc2c(C)c(O)c(CN3CCCCC3)cc12 | -20.3%
O=C(OC12CC3CC(CC(C3)C1)C2)c1ccc(NCc2cc(O)ccc2O)cc1 | -100% (active)
Cc1ccc(C)c(N2CCN(c3ccc4cc(S(=O)(=O)N5CCC(C)CC5)ccc4n3)CC2)c1 | 19%
COc1ccc(Cl)cc1NC(=O)CN(C)C(=O)c1cc(-c2cccs2)nn1-c1ccccc1 | -21.5%
CCOc1ccc(Nc2nc(Cc3nnc(SCC(=O)c4ccc(C)cc4)o3)cs2)cc1 | -18.3%
CNC[C@H]1OCc2cnnn2CCCC(=O)N([C@H](C)CO)C[C@@H]1C | -9.25%
COC(C(=O)Nc1ccc(S(=O)(=O)Nc2ccc(C)c(C)c2)cc1)c1ccccc1 (centres undefined) | -97.3% (active)
Cc1ccc(N2C(=O)C3C4C=CC(CC4)C3C2=O)cc1Cl (centres undefined) | 2.41%
COc1cc(NC(=O)Cn2nc(-c3ccc(C)c(C)c3)ccc2=O)cc(OC)c1 | 10.3%
COc1ccccc1-c1noc(CSc2nnc(-c3ccccc3)n2-c2ccc(C)c(C)c2)n1 | 4.88%
CCOc1ccc(C(=O)NCC(=O)N2CCCCCCC2)cc1OCC | -11.3%
Cc1ccc(S(=O)(=O)N(C)C)cc1NC(=O)COC(=O)/C=C/c1cccs1 | -32.1%
CCS(=O)(=O)n1nc(-c2ccccc2)nc1SCc1ccccc1 | 138%
Cc1ccc(OCC(=O)c2cc(C)n(Cc3ccco3)c2C)c([N+](=O)[O-])n1 | -78.9% (active)
COc1ccc(SSc2ccc(OC)cc2C(=O)O)c(C(=O)O)c1 | 4.79%
CCCOC(=O)c1c(NC(=O)c2cc3nc(-c4ccc(OC)cc4)cc(C(F)(F)F)n3n2)sc2c1CCCC2 | -2.77%

From PubChem BioAssay AID1259415 (National Center for Advancing Translational Sciences (NCATS), 2018)
